Data taken from PubChem BioAssay AID1159580 (chemical genetic matrix, 2015).
Among all 5,500 compounds or so, about 2,000 (36%) were called active. About 18% were inconclusive and are not listed. Cut-off read from the data, not from the text of the source: active = normalized growth mostly below about 0.91 (no sharp cut-off); inconclusive = no clear call, values can overlap the other calls; inactive = mostly above about 0.92. This is one part of the list.

Experiment: chemical genetic growth profiling, strain panel (AID 1159580);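 note: tested at 20 µM; growth read once vehicle control cultures reached saturation at 30 °C; 1 = growth at the plate median or of vehicle wells; lower values mean less growth of the strain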
Settings: growth OD

Measured: normalized growth

CC(=O)OCC(=O)[C@@]1(O)CCC2C3C[C@H](C)C4=CC(=O)C=CC4(C)C3[C@@H](O)CC21C (some centres not stated)
inactive: S. cerevisiae deletion strains, locus YJR075W, strain HOC1, stronger effect = lower value 1.01 | S. cerevisiae deletion strains, locus YKL009W, strain mrt4, stronger effect = lower value 1.01 | S. cerevisiae deletion strains, locus YKL068W, stronger effect = lower value 1.02 | S. cerevisiae deletion strains, locus YKL085W, strain MDH1 (second series), stronger effect = lower value 0.995 | S. cerevisiae deletion strains, locus YKL085W, strain MDH1, stronger effect = lower value 0.995 | S. cerevisiae deletion strains, locus YKL160W, strain elf1, stronger effect = lower value 1.03 | S. cerevisiae deletion strains, locus YKL190W, strain CNB1, stronger effect = lower value 1 | S. cerevisiae deletion strains, locus YKR001C, strain vps1, stronger effect = lower value 0.997 | S. cerevisiae deletion strains, locus YKR026C, strain gcn3, stronger effect = lower value 1.01 | S. cerevisiae deletion strains, locus YKR091W, strain srl3, stronger effect = lower value 1.01 | S. cerevisiae deletion strains, locus YLL001W, strain dnm1, stronger effect = lower value 0.999 | S. cerevisiae deletion strains, locus YLL026W, stronger effect = lower value 1.01 | S. cerevisiae deletion strains, locus YLL041C, strain sdh2, stronger effect = lower value 1.01 | S. cerevisiae deletion strains, locus YLR027C, strain aat2, stronger effect = lower value 1.01 | S. cerevisiae deletion strains, locus YLR039C, strain RIC1, stronger effect = lower value 1.02 | S. cerevisiae deletion strains, locus YLR058C, strain SHM2, stronger effect = lower value 1.01 | S. cerevisiae deletion strains, locus YLR102C, strain apc9, stronger effect = lower value 1.01 | S. cerevisiae deletion strains, locus YLR113W, strain HOG1, stronger effect = lower value 1.02 | S. cerevisiae deletion strains, locus YLR221C, strain rsa3, stronger effect = lower value 0.997 | S. cerevisiae deletion strains, locus YLR258W, strain gsy2, stronger effect = lower value 1.03 | S. cerevisiae deletion strains, locus YLR262C, strain YPT6 (second series), stronger effect = lower value 1.03 | S. cerevisiae deletion strains, locus YLR262C, strain YPT6, stronger effect = lower value 1.01 | S. cerevisiae deletion strains, locus YLR268W, strain sec22, stronger effect = lower value 0.987 | S. cerevisiae deletion strains, locus YLR320W, strain mms22, stronger effect = lower value 1.01 | S. cerevisiae deletion strains, locus YLR330W, strain CHS5, stronger effect = lower value 1.01 | S. cerevisiae deletion strains, locus YLR342W, strain FKS1 (second series), stronger effect = lower value 1.03 | S. cerevisiae deletion strains, locus YLR342W, strain FKS1, stronger effect = lower value 1.02 | S. cerevisiae deletion strains, locus YLR357W, strain rsc2, stronger effect = lower value 1.03 | S. cerevisiae deletion strains, locus YLR370C, strain arc18, stronger effect = lower value 1.01 | S. cerevisiae deletion strains, locus YLR371W, strain rom2, stronger effect = lower value 1 | S. cerevisiae deletion strains, locus YLR384C, strain iki3, stronger effect = lower value 0.999 | S. cerevisiae deletion strains, locus YLR418C, strain cdc73, stronger effect = lower value 0.974 | S. cerevisiae deletion strains, locus YML016C, strain PPZ1, stronger effect = lower value 1 | S. cerevisiae deletion strains, locus YML032C, strain rad52, stronger effect = lower value 1.02 | S. cerevisiae deletion strains, locus YML120C, strain ndi1, stronger effect = lower value 1.02 | S. cerevisiae deletion strains, locus YML124C, strain tub3, stronger effect = lower value 1 | S. cerevisiae deletion strains, locus YMR058W, strain fet3, stronger effect = lower value 1.02 | S. cerevisiae deletion strains, locus YMR078C, strain ctf18, stronger effect = lower value 1 | S. cerevisiae deletion strains, locus YMR125W, strain sto1, stronger effect = lower value 1.04 | S. cerevisiae deletion strains, locus YMR129W, stronger effect = lower value 1.01 | S. cerevisiae deletion strains, locus YMR205C, strain PFK2, stronger effect = lower value 1.02 | S. cerevisiae deletion strains, locus YMR223W, strain ubp8, stronger effect = lower value 1.01 | S. cerevisiae deletion strains, locus YMR231W, strain pep5, stronger effect = lower value 1.02 | S. cerevisiae deletion strains, locus YMR263W, strain SAP30, stronger effect = lower value 1 | S. cerevisiae deletion strains, locus YMR307W, strain GAS1, stronger effect = lower value 1.03 | S. cerevisiae deletion strains, locus YNL067W, strain RPL9B, stronger effect = lower value 0.996 | S. cerevisiae deletion strains, locus YNL071W, strain lat1, stronger effect = lower value 1.01 | S. cerevisiae deletion strains, locus YNL128W, strain TEP1, stronger effect = lower value 1.01 | S. cerevisiae deletion strains, locus YNL153C, strain GIM3, stronger effect = lower value 0.998 | S. cerevisiae deletion strains, locus YNL183C, strain NPR1, stronger effect = lower value 0.962 | S. cerevisiae deletion strains, locus YNL209W, strain ssb2, stronger effect = lower value 1 | S. cerevisiae deletion strains, locus YNL233W, strain BNI4, stronger effect = lower value 1.01 | S. cerevisiae deletion strains, locus YNL248C, strain rpa49, stronger effect = lower value 1.02 | S. cerevisiae deletion strains, locus YNL250W, strain rad50, stronger effect = lower value 1 | S. cerevisiae deletion strains, locus YNL271C, strain bni1, stronger effect = lower value 1 | S. cerevisiae deletion strains, locus YNL298W, strain CLA4, stronger effect = lower value 1.01 | S. cerevisiae deletion strains, locus YNL307C, strain MCK1, stronger effect = lower value 1.01 | S. cerevisiae deletion strains, locus YNL322C, strain KRE1 (second series), stronger effect = lower value 1 | S. cerevisiae deletion strains, locus YNL322C, strain KRE1, stronger effect = lower value 1 | S. cerevisiae deletion strains, locus YNR049C, strain mso1, stronger effect = lower value 1.02 | S. cerevisiae deletion strains, locus YNR052C, strain pop2, stronger effect = lower value 1 | S. cerevisiae deletion strains, locus YOL006C, strain TOP1, stronger effect = lower value 1.01 | S. cerevisiae deletion strains, locus YOL012C, strain htz1 1.08 | S. cerevisiae deletion strains, locus YOL147C, strain pex11, stronger effect = lower value 1 | S. cerevisiae deletion strains, locus YOR001W, strain rrp6, stronger effect = lower value 0.988 | S. cerevisiae deletion strains, locus YOR061W, strain CKA2, stronger effect = lower value 1 | S. cerevisiae deletion strains, locus YOR069W, strain VPS5, stronger effect = lower value 1.01 | S. cerevisiae deletion strains, locus YOR070C, strain gyp1, stronger effect = lower value 1.02 | S. cerevisiae deletion strains, locus YOR080W, strain dia2, stronger effect = lower value 1.06 | S. cerevisiae deletion strains, locus YOR083W, strain WHI5, stronger effect = lower value 1.02 | S. cerevisiae deletion strains, locus YOR106W, strain vam3, stronger effect = lower value 1.01 | S. cerevisiae deletion strains, locus YOR136W, strain idh2, stronger effect = lower value 1.01 | S. cerevisiae deletion strains, locus YOR144C, strain elg1, stronger effect = lower value 1.01 | S. cerevisiae deletion strains, locus YOR184W, strain ser1, stronger effect = lower value 1.01 | S. cerevisiae deletion strains, locus YOR231W, strain MKK1, stronger effect = lower value 1.02 | S. cerevisiae deletion strains, locus YOR265W, strain rbl2, stronger effect = lower value 1.01 | S. cerevisiae deletion strains, locus YOR270C, strain vph1, stronger effect = lower value 0.982 | S. cerevisiae deletion strains, locus YOR290C, strain snf2, stronger effect = lower value 1.03 | S. cerevisiae deletion strains, locus YOR316C, strain cot1, stronger effect = lower value 1 | S. cerevisiae deletion strains, locus YPL051W, strain arl3, stronger effect = lower value 1.03 | S. cerevisiae deletion strains, locus YPL055C, strain LGE1, stronger effect = lower value 0.999 | S. cerevisiae deletion strains, locus YPL078C, strain atp4, stronger effect = lower value 1.03 | S. cerevisiae deletion strains, locus YPL106C, strain sse1, stronger effect = lower value 1.04 | S. cerevisiae deletion strains, locus YPL240C, strain hsp82, stronger effect = lower value 0.994 | S. cerevisiae deletion strains, locus YPL241C, strain CIN2, stronger effect = lower value 1.01 | S. cerevisiae deletion strains, locus YPL256C, strain CLN2, stronger effect = lower value 1.01 | S. cerevisiae deletion strains, locus YPR119W, strain clb2, stronger effect = lower value 1.01 | S. cerevisiae deletion strains, locus YPR141C, strain kar3, stronger effect = lower value 1.01 | S. cerevisiae deletion strains, locus YPR163C, strain tif3, stronger effect = lower value 1.01 | S. cerevisiae deletion strains, locus YPR167C, strain met16, stronger effect = lower value 0.995 | S. cerevisiae deletion strains, strain wtn01, stronger effect = lower value 1.01 | S. cerevisiae strains, strain wild type, stronger effect = lower value 1
